Test results from PubChem BioAssay (EPA / NIEHS).
“And” between values parts separate entries of the source, which are not always exact repeats. Equal entries are not always repeated. A structure can be active in one record and inactive in another. The source made the active and inactive calls. Rule for the calls: active = hit-call score of the fitted dose curve at least 0.9, where 1 is the maximum; inactive = score below 0.9.

The molecules below were run against Heat shock factor protein 1 (Homo sapiens) (UniProt Q00613) (assay: ATG_HSE_CIS: Attagene CIS-FACTORIAL HepG2 Assay for human Heat Shock Transcription Factor 1 (HSE) (AID 2282953)). Conditions: HepG2 HSE cis-reporter, Attagene RNA transcription; actives raise or lower the signal.
Protocol: ATG_CIS is a cell-based, multiplexed-readout assay that uses HepG2, a human liver cell line, with measurements taken at 24 hours after chemical dosing in a 24-well plate.ATG_HSE_CIS is one of 52 assay component(s) measured or calculated from the ATG_CIS assay. It is designed to make measurements of mRNA induction, a form of inducible reporter, as detected with fluorescence intensity signals by Reverse transcription polymerase chain reaction (RT-PCR) and Capillary electrophoresis technology.Data from the assay component ATG_HSE_CIS was analyzed into 1 assay endpoint. This assay endpoint, ATG_HSE_CIS, was analyzed with bidirectional fitting relative to DMSO as the negative control and baseline of activity. Using a type of inducible reporter, measures of mRNA for gain or loss-of-signal activity can be used to understand the reporter gene at the transcription factor-level as they relate to the gene HSF1. Furthermore, this assay endpoint can be referred to as a primary readout, because this assay has produced multiple assay endpoints where this one serves a reporter gene function. To generalize the intended target to other relatable targets, this assay endpoint is annotated to the dna binding intended target family, where the subfamily is heat shock protein.
Human liver HepG2 cells are transiently transfected with multiple reporter transcription units (MRTUs) in 6-well plates using FuGene 6 reagent (Roche; 3 ml FuGene/1 mg DNA). The MRTU constructs are regulated by a cis-regulating element (promoter). […] A major difference between the CIS and TRANS system is that in CIS activities of endogenous TFs are measured, whereas the TRANS assay evaluates changes in activities of exogenous, chimeric NR-Gal4 proteins. […] At the end of 24 hour incubation, total RNA was isolated using TriZol reagent (Invitrogen). The isolated RNA is then reverse-transcribed using oligo(dT) primer and Mo-MLV reverse transcriptase (Invitrogen) with DNAse I (Ambion) treatment for 30 min. The one-tenth of the produced cDNA was amplified by PCR using Taq DNA polymerase (Invitrogen) and two reporter sequence-specific primers. The PCR products were fluorescently labeled by primer extension with 6-arboxyfluorescein (6-FAM) 5'-labeled reporter sequence-specific primer (2 min at 95 C, 20 s at 68 C and 10 min at 72 C) and these products were digested with 5U of HpaI (New England Biolabs) for 2h at 37 C. The fragments were purified using Qiaquick PCR columns (Qiagen), analyzed on an ABI 3130xL genetic analyzer (Applied Biosystems) with peak positions identified by using a set of X-rhodamine (ROX)-labeled MapMarker1000 molecular weight standards (BioVentures). The raw capillary electrophoresis data was processed using Attagraph software (Attagene).

Heat shock factor protein 1 (Homo sapiens), sequence (Q00613 whole entry, looked up): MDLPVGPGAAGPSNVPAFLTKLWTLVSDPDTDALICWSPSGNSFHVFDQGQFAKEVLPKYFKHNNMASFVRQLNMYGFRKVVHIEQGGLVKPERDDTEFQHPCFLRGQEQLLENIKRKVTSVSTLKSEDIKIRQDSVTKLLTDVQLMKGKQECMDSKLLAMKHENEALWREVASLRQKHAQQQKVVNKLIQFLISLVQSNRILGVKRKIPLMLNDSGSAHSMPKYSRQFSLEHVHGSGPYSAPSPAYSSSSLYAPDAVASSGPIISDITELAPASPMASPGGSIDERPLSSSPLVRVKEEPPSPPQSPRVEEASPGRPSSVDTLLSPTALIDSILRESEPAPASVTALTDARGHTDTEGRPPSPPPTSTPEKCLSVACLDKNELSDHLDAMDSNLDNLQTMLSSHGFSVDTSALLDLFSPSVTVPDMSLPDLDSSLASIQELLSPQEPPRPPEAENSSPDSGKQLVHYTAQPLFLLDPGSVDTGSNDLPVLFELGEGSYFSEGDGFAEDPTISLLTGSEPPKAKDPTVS

Row | Compound | outcome | AC50
1 | FC(F)(F)C(F)(F)C(F)(F)CI | inactive | 
2 | CC(C)(C)c1ccc(OC2CCCCC2O)cc1 (stereo not given) | inactive | 
3 | C=CC(F)(F)C(F)(F)C(F)(F)C(F)(F)C(F)(F)C(F)(F)C(F)(F)C(F)(F)F | inactive | 
4 | Nc1ccc(Oc2cccc(Oc3ccc(N)cc3)c2)cc1 |  | 160 µM (active)
5 | Nc1ccc([N+](=O)[O-])cc1O | inactive | 
6 | CCCCCCC(C)OC(=O)CCCCC(=O)OC(C)CCCCCC (stereo not given) | inactive | 
7 | FC(F)(F)C(F)(F)C(F)(F)C(F)(F)C(F)(F)C(F)(F)C(F)(F)Br | inactive | 
8 | CCN(Cc1cccc(S(=O)(=O)O)c1)c1ccc(C(=C2C=CC(=[N+](CC)Cc3cccc(S(=O)(=O)O)c3)C=C2)c2ccc(O)cc2S(=O)(=O)[O-])cc1 | inactive | 
9 | CCCCOc1ccc(N)cc1 | inactive | 
10 | C=C(C)C(=O)OCC(F)(F)C(F)(F)C(F)(F)F | inactive | 
11 | O=S(=O)(OCCOC(F)(F)F)C(F)(F)F | inactive | 
12 | O=C(CC(=O)C(F)(F)C(F)(F)F)C(F)(F)F | inactive | 
13 | O=C(O)C(F)(F)C(F)(F)C(F)(F)C(F)(F)C(F)(F)C(F)(F)C(F)(F)C(F)(F)C(F)(F)C(F)F | inactive | 
14 | CC(C)c1ccccc1N | inactive | 
15 | CC(CCl)OP(=O)(OC(C)CCl)OC(C)CCl (stereo not given) | inactive | 
16 | C#C[C@]1(O)CC[C@H]2[C@@H]3CCc4cc(OC)ccc4[C@H]3CC[C@@]21C | inactive | 
17 | [Co] | inactive | 
18 | FC(F)(F)C(F)(F)C(F)(F)C(F)(F)C(F)(F)CCI | inactive | 
19 | C=C(C)C(=O)OCCC(F)(F)C(F)(F)C(F)(F)C(F)(F)C(F)(C(F)(F)F)C(F)(F)F | inactive | 
20 | O=C(O)C(F)(F)C(F)(F)C(F)(F)C(F)(F)C(F)(F)C(F)(F)C(F)(F)C(F)(F)Cl |  | 75.8 µM (active) and 82.1 µM (active)

Row | Compound | outcome | AC50
21 | CCC(=O)OCCc1ccccc1 | inactive | 
22 | CCCCCCCOC(=O)c1ccccc1C(=O)OCCCCCCC | inactive | 
23 | NC(=O)C(F)(F)C(F)(F)C(F)(F)C(F)(F)F | inactive | 
24 | FC(F)(I)C(F)(F)C(F)(F)C(F)(F)I | inactive | 
25 | O=C(O)C(F)(F)C(F)(F)C(F)(F)F | inactive | 
26 | COC(=O)CCC(F)(F)C(F)(F)C(F)(F)C(F)(F)F | inactive | 
27 | Cc1cccc(N(C)C)c1 | inactive | 
28 | OCCCC(F)(F)C(F)(F)C(F)(F)C(F)(F)C(F)(F)C(F)(F)C(F)(F)F | inactive | 95.1 µM (active)
29 | CC(=O)Nc1ccc(N=Nc2cc(C)ccc2O)cc1 | inactive | 
30 | CCCCCCS | inactive | 
31 | FC(F)(F)C(F)(F)C(F)(F)C(F)(F)C(F)(F)C(F)(F)C(F)(F)C(F)(F)CCS | inactive | 
32 | CCCCC(CC)COP(=O)(O)OCC(CC)CCCC (stereo not given) | inactive | 
33 | CNC(=S)NC | inactive | 
34 | O=S(=O)(OCC(F)F)C(F)(F)F | inactive | 
35 | Cc1ccc(S(=O)(=O)OCC(F)(F)C(F)(F)C(F)(F)C(F)(F)C(F)(F)C(F)F)cc1 | inactive | 
36 | O=S(=O)(O)C(F)(F)C(F)(F)C(F)(F)C(F)(F)C(F)(F)C(F)(F)C(F)(F)F | inactive | 
37 | FC(F)(F)C(F)(F)C(F)(F)C(F)(F)C(F)(F)C(F)(F)CCS | inactive | 
38 | OCC(F)(F)C(F)(F)C(F)(F)C(F)F | inactive | 
39 | CCCCOCCOCCOC(=O)CCCCC(=O)OCCOCCOCCCC | inactive | 
